M1 antag – human CHRM1 antagonism; AID 588852; inhibition, % at 3 µM; 1.3% of 360,000 active; CHO-K1 hM1, Fluo-8 calcium fluorescence, ACh EC80 antagonist;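 active = percent inhibition above its own plate's cutoff, namely the mean of that plate's compound wells plus 3 SD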;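 note: peak over basal fluorescence ratio during 140 s after agonist addition; 0% = ACh EC80 plus DMSO and 100% = DMSO alone without agonist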
Target sequence (P11229 whole entry, looked up): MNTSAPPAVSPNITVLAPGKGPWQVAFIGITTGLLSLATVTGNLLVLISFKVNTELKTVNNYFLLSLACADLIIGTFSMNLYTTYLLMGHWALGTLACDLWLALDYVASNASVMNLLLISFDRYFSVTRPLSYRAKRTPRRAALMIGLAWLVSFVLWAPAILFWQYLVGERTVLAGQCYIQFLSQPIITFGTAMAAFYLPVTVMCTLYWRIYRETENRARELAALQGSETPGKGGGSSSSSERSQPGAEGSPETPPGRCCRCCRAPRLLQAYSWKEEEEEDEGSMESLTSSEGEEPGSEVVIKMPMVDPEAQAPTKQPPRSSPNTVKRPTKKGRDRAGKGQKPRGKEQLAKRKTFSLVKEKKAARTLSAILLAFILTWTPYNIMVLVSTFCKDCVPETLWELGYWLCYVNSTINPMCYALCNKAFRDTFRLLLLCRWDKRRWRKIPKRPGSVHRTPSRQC
CHRM1 PAM – positive allosteric modulators of human M1 muscarinic receptor. P11229. CHO-K1 hM1, Fluo-8 calcium fluorescence, ACh EC20; 0% = ACh EC20, 100% = maximal ACh. activation, % at 3 µM. 0.088% of 360,000 active. AID 588819; in the data active = activation above about 19%, passing the limit was not always enough
CHO-K1 Ca PAM – nonselective activator or artifact in parental CHO-K1 calcium assay; ATP EC20, Fluo-8 calcium fluorescence; 0% at ATP EC20, 100% at ATP max; 0.02% of 360,000 active; activation, % at 3 µM;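 active = activation above the run cutoff, the mean activation of all test compounds plus 3 SD, cut at about 40% in these data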;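 note: peak over basal fluorescence ratio in a 140 s read after ATP addition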
M1 ag parental – M1 agonist counterscreen hit in parental CHO-K1 cells; Fluo-8 calcium fluorescence; scaled to maximal ATP response, vehicle zero; activation, % at 3 µM; 0.48% of 360,000 active; AID 602248; in the data active = activation above about 15%;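 note: untransfected CHO-K1 host cells lacking M1 receptor as counterscreen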
M1 ag – agonists of human M1 muscarinic receptor; 0.33% of 360,000 active; activation, % at 3 µM; CHO-K1 hM1, Fluo-8 calcium fluorescence, agonist mode; 0% DMSO, 100% acetylcholine EC100; AID 588814; P11229;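 active = activation above the run's mean compound activation plus 3 SD, cut at about 16% in these data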;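 note: peak over basal fluorescence ratio within a 140 s kinetic read after compound addition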
CHO-K1 Ca antag – M1 antagonist counterscreen hit in parental CHO-K1 cells; ATP-induced calcium, Fluo-8 fluorescence; inhibition, % at 3 µM; 0.6% of 360,000 active; AID 602250;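 active = inhibition above a per-plate cutoff, the plate's mean sample inhibition plus 3 SD, cut at about 24% in these data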;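 note: 0% = DMSO plus EC80 ATP and 100% = DMSO alone without ATP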
* = called active by the depositor; / = not tested or not shown. An excerpt weighted towards active compounds, which were near 2.3% of everything screened.

SMILES	M1 antag	CHRM1 PAM	CHO-K1 Ca PAM	M1 ag parental	M1 ag	CHO-K1 Ca antag
CCOC(=O)C1CCCN(C(=O)CNC(=O)c2nn(-c3ccc(OC)c(Cl)c3)c(=O)c3ccccc23)C1 (stereo not given)	21.9	-14.4	2.0	4.7	18.1*	0.3
Cc1cc(C)c(O)c(NC(=S)NC(=O)Cc2ccccc2)c1	-10.9	8.0	20.2	7.4	18.9*	-6.1
O=C1c2cccc3c(O)ccc(c23)C(=O)N1Cc1ccccc1	69.9*	-28.1	-9.8	149.2*	262.3*	60.3*
O=C1CCC(=O)c2ccc3c4c(ccc1c24)CC3	-9.1	1.7	3.1	-0.1	-5.8	-4.7
CCn1cc(C(=O)NCCCN2CC(C)CC(C)C2)c(=O)c2cc(S(=O)(=O)N(C)C3CCCCC3)ccc21 (stereo not given)	12.2	-13.4	-3.1	-0.5	-6.2	-7.8
Cc1c(Cl)cccc1NC(=S)N(CCCN1CCOCC1)Cc1ccco1	48.3*	-25.4	-5.5	0.9	-6.1	-9.1
Cc1ccc(OC(=O)c2ccc(Br)o2)cc1	4.3	-1.1	12.2	27.3*	30.5*	-9.6
Cc1cn([C@H]2C[C@H](O)[C@@H](CCC(=O)NCc3cccs3)O2)c(=O)[nH]c1=O	-11.8	-2.4	-8.2	0.2	-2.6	24.1*
COc1ccccc1N(CC(O)CN1CCOCC1)S(=O)(=O)c1ccccc1 (stereo not given)	-13.0	13.7	12.6	0.0	-1.5	5.2
CCCN(CC(=O)Nc1ccccc1C)C(=O)c1cc2ccccc2oc1=O	-17.0	7.0	5.0	0.6	-1.5	-12.9
O=C(O)Cc1ccc(NC(=O)c2cccc(NC(=O)c3ccco3)c2)cc1	2.0	6.8	-13.5	-0.6	0.1	28.4*
COc1ccccc1CN1CCCC(CNC(=O)c2cccc3ccccc23)C1 (stereo not given)	-17.6	3.8	22.4	0.0	-8.2	-14.8
O=C(Nc1ccccc1)[C@@H]1CC=C[C@@H]2CCN(C3CCCCC3)C(=O)[C@@H]21	-11.7	10.7	9.0	-0.2	-3.9	-16.1
O=C(NCc1ccco1)/C(=C/C=C\c1ccccc1)NC(=O)c1ccc(Br)o1	4.5	-0.8	13.7	17.9*	-4.7	14.9
O=C(CN1C(=O)CCC1=O)Nc1nc2c(F)cc(F)cc2s1	4.3	-9.3	2.7	5.1	0.4	3.7
CCOc1ccc2[nH]c(=O)c(C(c3nnnn3C3CCCCC3)N3CCN(C)CC3)cc2c1 (stereo not given)	14.5	-3.2	-5.1	0.3	-4.6	5.9
Fc1cccc(Cc2noc(CN3CCN(C4CCc5ccccc5C4)CC3)n2)c1 (stereo not given)	72.0*	-25.8	25.8	3.6	-9.9	-12.6
COc1ccc(NC2CCCN(C(=O)CCN3Cc4ccccc4C3=O)C2)cc1 (stereo not given)	-4.6	6.2	-8.9	1.0	-4.2	1.9
C/C(CC(C)C)=N\NC(=O)Nc1ccccc1	-5.6	7.4	21.3	0.3	-5.6	-10.8
CCN(CC)CCNC(=O)c1ccc2c(c1)NC(=O)c1ccccc1S2	2.9	3.7	10.6	-0.2	-11.5	5.1
CC(=O)Nc1ccc(Br)c2ccccc12	1.9	1.6	9.8	0.1	-4.0	-1.5
CNC(=O)COC(=O)c1ccccc1Oc1ccccc1	5.4	-2.0	-7.2	0.1	-2.8	28.7*
COc1ccc(CC(=O)Nc2ccc(NC(=O)c3ccccc3F)cc2)cc1	1.0	3.8	23.4	1.9	27.5*	-13.3
O=C1NC(=O)C(Cc2ccccc2)(c2cccnc2)N1 (stereo not given)	2.5	15.5	-17.6	-0.1	8.2	15.1
O=NN1CCN(c2ccncc2S(=O)(=O)N2CCCCC2)CC1	-8.8	8.7	18.9	1.0	-0.7	-5.6
CCOC(=O)C1CCN(C/C=C/c2ccccc2)CC1	-14.8	3.6	21.4	1.4	-3.2	-12.7
CC1CCCC(C)N1CCCNC(=O)c1ccc2c(c1)NC(=O)c1ccccc1S2 (stereo not given)	83.9*	-24.5	0.3	0.2	-6.1	-10.7
Cc1ccccc1OCC(=O)N/N=C1\SCC(=O)N1Cc1ccccc1	-10.2	6.2	17.7	0.3	-5.7	-9.2
